Read-out in experiment [1]: Transforming Growth Factor (TGFB1), TGFB1 (gene 7040)
The experiment can be described thus: LTEA_HepaRG_TGFB1: Life Technologies and Expression Analysis (LTEA) Assay for Transforming Growth Factor (TGFB1) Transporter using HepaRG (AID 2283533; active means hit-call score of the fitted dose curve at least 0.9, where 1 is the maximum; inactive means score below 0.9). The conditions noted are these: mRNA level, 48 h; actives raise or lower the signal. An outline of the steps:
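Differentiated human HepaRG cells in serum-free induction medium were exposed in duplicate for 48 h to eight concentrations (top 100 uM, half-log steps, 0.5% DMSO). TGFB1 mRNA was quantified by qRT-PCR, normalized to ACTB, GAPDH, POLR2A, and fitted bidirectionally against DMSO.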

Read-out in the next experiment: TIMP1, TIMP1 (gene 7076)
The experiment can be described thus: LTEA_HepaRG_TIMP1: Life Technologies and Expression Analysis (LTEA) Assay for TIMP1 using HepaRG (AID 2283534; active means hit-call score of the fitted dose curve at least 0.9, where 1 is the maximum; inactive means score below 0.9;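 further: TaqMan qRT-PCR signal normalized to ACTB GAPDH and POLR2A housekeeping genes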). The conditions noted are these: mRNA level, 48 h; actives raise or lower the signal. An outline of the steps:
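Differentiated human HepaRG cells in serum-free induction medium were exposed 48 h to chemicals (8 half-log concentrations, top 100 uM, 0.5% DMSO). TIMP1 mRNA was quantified by TaqMan qRT-PCR, normalized to ACTB/GAPDH/POLR2A; bidirectional fit versus DMSO.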

Read-out in experiment [2]: Tumor necrosis factor receptor 1 (TNFRSF1A), TNFRSF1A (gene 7132)
The experiment can be described thus: LTEA_HepaRG_TNFRSF1A: Life Technologies and Expression Analysis (LTEA) Assay for Tumor necrosis factor receptor 1 (TNFRSF1A) using HepaRG (AID 2283535; active means hit-call score of the fitted dose curve at least 0.9, where 1 is the maximum; inactive means score below 0.9). The following applies: mRNA level, 48 h; actives raise or lower the signal. The method, boiled down:
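Differentiated human HepaRG cells were exposed in duplicate for 48 h in serum-free induction medium to eight concentrations (top 100 uM, half-log steps, 0.5% DMSO). TNFRSF1A mRNA was quantified by qRT-PCR, normalized to ACTB, GAPDH and POLR2A, then fitted bidirectionally against DMSO.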

Read-out in experiment [3]: Thyroid Hormone Responsive (THRSP), THRSP (gene 7069)
The experiment can be described thus: LTEA_HepaRG_THRSP: Life Technologies and Expression Analysis (LTEA) Assay for Thyroid Hormone Responsive (THRSP) using HepaRG (AID 2283536; active means hit-call score of the fitted dose curve at least 0.9, where 1 is the maximum; inactive means score below 0.9). The conditions noted are these: mRNA level, 48 h; actives raise or lower the signal. The method, boiled down:
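THRSP transcript quantified by Fluidigm qRT-PCR against three housekeeping genes after 48 h chemical exposure of HepaRG cells in serum-free induction medium; eight-point half-log series, top 100 uM, 0.5% DMSO vehicle, duplicate wells.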

Read-out in experiment [4]: Cellular tumor antigen p53 (Homo sapiens) (UniProt P04637)
The experiment can be described thus: LTEA_HepaRG_TP53: Life Technologies and Expression Analysis (LTEA) Assay for Tumor Protein P53 (TP53) using HepaRG (AID 2283537; active means hit-call score of the fitted dose curve at least 0.9, where 1 is the maximum; inactive means score below 0.9). The following applies: mRNA level, 48 h; actives raise or lower the signal. The method, boiled down:
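Differentiated HepaRG cells in serum-free induction medium exposed 48 h in duplicate to 8 half-log concentrations, top 100 uM, 0.5% DMSO. TP53 mRNA by TaqMan qRT-PCR (Fluidigm), normalized to ACTB, GAPDH, POLR2A; fitted bidirectionally versus DMSO.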

Read-out in experiment [5]: UDP glucuronosyltransferase (UGT1A1), UGT1A1 (gene 54658)
Put plainly: LTEA_HepaRG_UGT1A1: Life Technologies and Expression Analysis (LTEA) Assay for UDP glucuronosyltransferase (UGT1A1) using HepaRG (AID 2283538; active means hit-call score of the fitted dose curve at least 0.9, where 1 is the maximum; inactive means score below 0.9). The conditions noted are these: mRNA level, 48 h; actives raise or lower the signal. The method, boiled down:
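UGT1A1 transcript level, measured by qRT-PCR with three housekeeping genes for normalization, after 48 h treatment of human HepaRG cells (0.5% DMSO, duplicates, up to 100 uM, half-log steps, 8 points). Curves fit both directions against DMSO baseline.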

Read-out in experiment [6]: UDP glucuronosyltransferase (UGT1A6), UGT1A6 (gene 54578)
Put plainly: LTEA_HepaRG_UGT1A6: Life Technologies and Expression Analysis (LTEA) Assay for UDP glucuronosyltransferase (UGT1A6) using HepaRG (AID 2283539; active means hit-call score of the fitted dose curve at least 0.9, where 1 is the maximum; inactive means score below 0.9). The conditions noted are these: mRNA level, 48 h; actives raise or lower the signal. The method, boiled down: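 Human HepaRG cells were dosed for 48 h in serum-free induction medium with 0.5% DMSO vehicle, eight-point half-log series from 100 uM, in duplicate. UGT1A6 mRNA was measured by qRT-PCR, normalized to ACTB, GAPDH, POLR2A, and fitted bidirectionally against DMSO.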

Read-out in experiment [7]: X-box binding protein 1 (XBP1), XBP1 (gene 7494)
The experiment can be described thus: LTEA_HepaRG_XBP1: Life Technologies and Expression Analysis (LTEA) Assay for X-box binding protein 1 (XBP1) using HepaRG (AID 2283540; active means hit-call score of the fitted dose curve at least 0.9, where 1 is the maximum; inactive means score below 0.9). The conditions noted are these: mRNA level, 48 h; actives raise or lower the signal. An outline of the steps: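 Differentiated human HepaRG cells in serum-free induction medium were exposed in duplicate for 48 h to eight half-log concentrations up to 100 uM in 0.5% DMSO. XBP1 mRNA was quantified by qRT-PCR, normalised to ACTB, GAPDH and POLR2A, with bidirectional fitting against DMSO.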

Experiment [8] can be described thus: LTEA_HepaRG_LDH_cytotoxicity: Cytotoxicity Assessment in the Life Technologies and Expression Analysis (LTEA) Assay (AID 2283563).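 On AC50: LDH activity released into spent culture medium as a marker of cell death.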 The method, boiled down:
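Differentiated human HepaRG cells, plated 48 h beforehand, were switched to serum-free induction medium and exposed for 48 h to eight half-log concentrations (top 100 uM) in 0.5% DMSO. LDH was measured in spent medium; activity was fitted relative to DMSO vehicle.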

Experiment [9] can be described thus: ATG_XTT_Cytotoxicity: Cytotoxicity Assessment in the Attagene TRANS-FACTORIAL HepG2 Assay (AID 2283584).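 On AC50: cells exposed to compound for 24 h before reading; active means loss of viability signal versus DMSO baseline.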 The method, boiled down:
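HepG2 human liver cells, transiently transfected with multiple GAL4-UAS reporter units, were dosed and read at 24 h by XTT as cell number. Loss of signal was fitted relative to DMSO negative control baseline.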

Experiment [10] in a line: TOX21_p53_BLA_p2_viability: Viability Assessment in the Tox21 HCT-116 p53 Agonism Beta-lactamase Assay, Phase 2 (AID 2283591).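 Further: compound exposure lasted 16 h at 37 °C; actives lower the ATP signal meaning cytotoxicity.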 The method, boiled down: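 Cytotoxicity readout: CellTiter-Glo ATP luminescence, 30 min at room temperature, after the beta-lactamase read. Cells were HCT116 exposed 16 h at 37C to compounds pin-transferred at 217-fold dilution from DMSO stocks.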

Experiment [11] concerns the target Cellular tumor antigen p53 (Homo sapiens) (UniProt P04637). Put plainly: TOX21_p53_BLA_p2_ratio: Tox21 HCT-116 p53 Agonism Beta-lactamase Assay, Ratio, Phase 2 (AID 2283592). The method, boiled down: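 Ratio endpoint: beta-lactamase cleavage of CCF4-AM, blue (460 nm) over green (530 nm). HCT116 reporter line; 16 h treatment, 37C; substrate 2 h RT.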
Experiment [12] in a line: TOX21_p53_BLA_p3_viability: Viability Assessment in the Tox21 HCT-116 p53 Agonism Beta-lactamase Assay, Phase 3 (AID 2283593).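 Further: cells exposed to compound for 16 h before reading.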 The method, boiled down: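 Cellular ATP was quantified by CellTiter-Glo luminescence, read after 30 min at room temperature. Beforehand, HCT116 cells (4000/well) received compound 5 h post-seeding, 217-fold diluted from DMSO, then incubated 16 h at 37C.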

Experiment [13] is described as follows: TOX21_p53_BLA_p4_viability: Viability Assessment in the Tox21 HCT-116 p53 Agonism Beta-lactamase Assay, Phase 4 (AID 2283597).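 Further: hits lower the luminescence signal meaning cytotoxicity.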 The method, boiled down: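 Cytotoxicity was inferred from loss of CellTiter-Glo luminescence. HCT116 cells had been dosed with compounds after 5 h plating, incubated 16 h at 37C and 5% CO2, and exposed to the CCF4-AM substrate for 2 h.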

Experiment [14] concerns the target Cellular tumor antigen p53 (Homo sapiens) (UniProt P04637). The experiment can be described thus: TOX21_p53_BLA_p5_ratio: Tox21 HCT-116 p53 Agonism Beta-lactamase Assay, Ratio, Phase 5 (AID 2283599). An outline of the steps:
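Beta-lactamase reporter ratio (blue 460 nm over green 530 nm, 405 nm excitation) after 2 h CCF4-AM loading, in HCT-116 cells exposed 16 h at 37 C to compounds pinned at 217-fold dilution. Increases relative to DMSO baseline scored.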

Experiment [15] is described as follows: TOX21_p53_BLA_p5_viability: Viability Assessment in the Tox21 HCT-116 p53 Agonism Beta-lactamase Assay, Phase 5 (AID 2283600). The method, boiled down:
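Luciferase-coupled ATP quantitation of cells treated for 16 h (37C, 5% CO2) with test chemicals delivered in DMSO via a 217-fold dilution; 4000 cells/well; reagent incubated 30 min at room temperature before luminescence reading.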

For experiment [16], the target named is Cellular tumor antigen p53 (Homo sapiens) (UniProt P04637). Put plainly: TOX21_p53_BLA_p4_ratio: Tox21 HCT-116 p53 Agonism Beta-lactamase Assay, Ratio, Phase 4 (AID 2283601). An outline of the steps: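 Signal is the blue/green (460nm/530nm) ratio of cleaved versus uncleaved CCF4-AM substrate, read after 2 h substrate loading. Cells were HCT116 carrying the p53-responsive beta-lactamase reporter, dosed 16 h at 37C, 5% CO2; CellTiter-Glo measured in parallel.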

Experiment [17] can be described thus: Tanguay_ZF_120hpf_MORT_legacy: (Legacy) Oregon State University Tanguay Lab 120 Hour Post-fertilization zebrafish Assay for Mortality (AID 2283633).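 On AC50: fitted as increase in binary mortality versus DMSO negative control.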 An outline of the steps:
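Dechorionated Tropical 5D wild-type zebrafish embryos, one per well from 6 hpf, were statically exposed at 28C in the dark until 120 hpf (0.64% DMSO final). Mortality was scored as present/absent by brightfield microscopy, fitted positively versus DMSO.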

A short description of experiment [18]: Tanguay_ZF_120hpf_YSE_legacy: (Legacy) Oregon State University Tanguay Lab 120 Hour Post-fertilization zebrafish Assay for Yolk Sac Edema (AID 2283634).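 On AC50: actives raise the incidence of yolk sac edema above the DMSO baseline.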 An outline of the steps: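 Tropical 5D wild-type embryos, dechorionated with pronase at 4 hpf, were exposed singly from 6 hpf to 120 hpf under static, sealed, dark conditions at 28C with 0.64% DMSO final. Yolk sac edema was scored present/absent by brightfield microscopy.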

For experiment [19], the target named is Cellular tumor antigen p53 (Homo sapiens) (UniProt P04637). The experiment can be described thus: TOX21_p53_BLA_p3_ratio: Tox21 HCT-116 p53 Agonism Beta-lactamase Assay, Ratio, Phase 3 (AID 2283596). The method, boiled down: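 Cells were seeded at 4000/well, rested 5 h at 37C, then dosed with DMSO compound solutions (217-fold dilution) for 16 h. CCF4-AM substrate was loaded for 2 h at room temperature, and the 460/530 nm emission ratio was fitted for gain of signal versus DMSO.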

“And” between values parts separate entries of the source, which are not always exact repeats. Equal entries are not always repeated. Inconclusive results are not listed. A structure can be active in one record and inactive in another. The source made the active and inactive calls. How the source made its calls, unless noted: active means hit-call score of the fitted dose curve at least 0.9, where 1 is the maximum; inconclusive means response in the unintended direction; inactive means score below 0.9.

Cellular tumor antigen p53 (Homo sapiens), sequence (P04637 whole entry, looked up): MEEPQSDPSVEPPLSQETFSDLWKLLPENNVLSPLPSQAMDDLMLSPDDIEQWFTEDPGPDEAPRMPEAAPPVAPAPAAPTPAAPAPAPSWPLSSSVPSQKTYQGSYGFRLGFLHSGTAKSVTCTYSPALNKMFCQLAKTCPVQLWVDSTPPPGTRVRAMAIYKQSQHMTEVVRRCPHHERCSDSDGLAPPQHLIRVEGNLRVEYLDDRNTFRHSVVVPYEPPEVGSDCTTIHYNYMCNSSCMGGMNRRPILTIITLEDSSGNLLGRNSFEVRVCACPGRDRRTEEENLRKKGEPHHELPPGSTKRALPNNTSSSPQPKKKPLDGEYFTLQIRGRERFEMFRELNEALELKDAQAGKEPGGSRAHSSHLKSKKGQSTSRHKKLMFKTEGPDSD

As usually defined, the AC50 is the midpoint of the concentration-response curve, whichever way the signal moves. `O=C(O)COc1ccc(Cl)cc1Cl`: the outcome in experiment [1] is “inactive”; with TIMP1, TIMP1 (gene 7076), “inactive”; in [2] it was “inactive”; in experiment [3] it was “inactive”; in experiment [4], “inactive”; in experiment [5], “inactive”. Moreover, the outcome in experiment [6], in experiment [7], in experiment [8], in experiment [9], in [10] and in [11] was inactive. In addition, the outcome in experiment [12], in [13], in experiment [14], in experiment [15], in experiment [16] and in [17] was inactive. Moreover, the compound was called inactive in [18]. Also, in [16], the AC50 was 0.116 nM (active).

In the case of `O=S(=O)(O)C(F)(F)C(F)(F)C(F)(F)C(F)(F)C(F)(F)C(F)(F)C(F)(F)C(F)(F)F`, the AC50 is 48 µM (active) in experiment [1]; 34.2 µM (active) and 45.8 µM (active) and 60 µM (active) in experiment [3]; 50 µM (active) and 48 µM (active) in [4]; 12.9 µM (active) and 11.5 µM (active) and 11.9 µM (active) in experiment [5]; 75.8 µM (active) and 79.2 µM (active) and 75.4 µM (active) in experiment [8]; 151 µM (active) and 157 µM (active) in experiment [9]. Besides, the AC50 in experiment [10] was 46.1 µM (active); in [12], 61.4 µM (active); in experiment [13] it was 64.6 µM (active) and 48.8 µM (active) and 59.3 µM (active); in [16], 82.4 µM (active) and 82.8 µM (active); in [17] it was 426 nM (active) and 4.73 µM (active) and 20.8 µM (active); in experiment [18], 19.8 µM (active) and 7.26 µM (active) and 41.3 µM (active). The outcome is “inactive” in experiment [1]; “inactive” with TIMP1, TIMP1 (gene 7076); “inactive” in experiment [2]; “inactive” in [3]; “inactive” in experiment [7]; “inactive” in [8]. Moreover, the outcome in experiment [9], in experiment [10], in [11], in experiment [12], in [19] and in experiment [14] was inactive. In addition, the result in [15], in [16], in experiment [17] and in [18] was inactive.

These data come from PubChem BioAssay (EPA / NIEHS).
